Data reported in PubChem BioAssay AID435019 (Southern Research Specialized Biocontainment Screening …, 2010).
The campaign covered roughly 2,300 compounds. About 1,200 (52%) were called active. No rule for the calls is given here. The set was probably picked from earlier hits. This is one part of the list. Entries with a potency or affinity are not part of this list.

Assay: mammalian cell cytotoxicity, dose response, cytotoxicity control for M. tuberculosis inhibitor project (AID 435019);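 also: lower values mean fewer viable cells so more cytotoxicity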
Conditions: cytotoxicity counter-screen; series mostly up to 40 µM

**Q.** With `CN(CCCCCCCCCCN(C)C(=O)Oc1cccc([N+](C)(C)C)c1)C(=O)Oc1cccc([N+](C)(C)C)c1` as the molecule, how does the outcome read?
**A.** The outcome was “inactive”.

**Q.** Which outcome does the source give for `CCOC(=O)c1ccc(NC(=S)Nc2ccc3[nH]c(=O)[nH]c3c2)cc1` here?
**A.** The outcome was “inactive”.

**Q.** With `CCOC(=O)c1ccc(Nc2cc3ccccc3c(=O)[nH]2)cc1` as the molecule, how does the outcome read?
**A.** The outcome was “inactive”.

**Q.** Which outcome does the source give for `CC(C)(C)OC(=O)NNC(=S)NC1CCCCC1` here?
**A.** The outcome was “inactive”.

**Q.** Which outcome does the source give for `CCOc1ccc(NC(=O)c2sc3nc(C)nc(N4CCOCC4)c3c2C)cc1` here?
**A.** Its outcome is “inactive”.

**Q.** For `CCOC(=O)CNC(=O)c1sc2ncnc(N3CCc4ccccc4C3)c2c1C`, which outcome is on record?
**A.** The outcome was “inactive”.

**Q.** With `O=C(Nc1ccc(-c2noc(CCc3ccccc3)n2)cc1)c1cccnc1` as the molecule, how does the outcome read?
**A.** Its outcome is “inactive”.

**Q.** With `CCOC(=O)c1nnc(-c2ccccc2)nc1NCc1ccccc1` as the molecule, how does the outcome read?
**A.** The outcome was “inactive”.

**Q.** For `O=C(OCC(=O)N1CCCCC1)c1cc2ccccc2cc1O`, which outcome is on record?
**A.** The outcome was “inactive”.

**Q.** With `COC(=O)C(CCSC)NC(=O)c1cn(-c2ccc(OC)cc2)c(=O)c2ccccc12` (stereo unspecified) as the molecule, how does the outcome read?
**A.** The outcome was “inactive”.

**Q.** Which outcome does the source give for `COC(=O)CSc1nnc([C@H](CC(C)C)NC(=O)OC(C)(C)C)o1` here?
**A.** The outcome was “inactive”.

**Q.** For `COC(=O)C(C)Oc1ccc(Cc2ncc(C(F)(F)F)cc2Cl)cc1` (stereo unspecified), which outcome is on record?
**A.** Its outcome is “inactive”.

**Q.** With `CCCCNC(=S)Nc1ccc2cn[nH]c2c1` as the molecule, how does the outcome read?
**A.** The outcome was “inactive”.

**Q.** For `COC(=O)[C@H](CC(C)C)NC(=O)c1cc2c(cn1)[nH]c1ccccc12`, which outcome is on record?
**A.** Its outcome is “inactive”.

**Q.** Which outcome does the source give for `CCc1nc2ccccc2c(C(=O)Nc2cc(C)ccc2C)c1C` here?
**A.** Its outcome is “inactive”.

**Q.** For `O=C(Oc1ccc2ccccc2c1)c1cncc(Br)c1`, which outcome is on record?
**A.** The outcome was “inactive”.

**Q.** For `N=C1C(c2nc3ccccc3[nH]2)=C(O)CN1NC(=O)c1c[nH]c2ccccc12`, which outcome is on record?
**A.** Its outcome is “inactive”.

**Q.** Which outcome does the source give for `CCCCn1c(N)c(N(CC(C)C)C(=O)c2oc3c(Cl)cccc3c2C)c(=O)[nH]c1=O` here?
**A.** Its outcome is “inactive”.

**Q.** Which outcome does the source give for `Cc1ccc(CN2CC(C(=O)OCc3ccccc3Cl)CC2=O)cc1` (stereo unspecified) here?
**A.** Its outcome is “inactive”.

**Q.** For `CCOC(=O)CSc1ncnc2c1sc1nc(N3CCOCC3)c3c(c12)CCCC3`, which outcome is on record?
**A.** The outcome was “inactive”.

**Q.** With `COc1ccc(NC2=C(C(C)=O)C(c3ccc4c(c3)OCO4)C(C(C)=O)C(C)(O)C2)cc1` (stereo unspecified) as the molecule, how does the outcome read?
**A.** The outcome was “inactive”.

**Q.** With `CCCNC(=O)NC(=O)COc1ccc2oc3ccccc3c2c1` as the molecule, how does the outcome read?
**A.** The outcome was “inactive”.

**Q.** Which outcome does the source give for `COc1ccc(-c2cc3n(n2)CCc2nc4ccccc4n2-3)cc1` here?
**A.** Its outcome is “inactive”.

**Q.** With `NNC(=S)Nc1ccccc1Cl` as the molecule, how does the outcome read?
**A.** Its outcome is “inactive”.

**Q.** For `CCCCCOC(=O)Nc1nnc(CCCCC)s1`, which outcome is on record?
**A.** Its outcome is “inactive”.

**Q.** With `O=C(CSc1nnnn1-c1ccc2c(c1)OCCO2)OC1CCCCC1` as the molecule, how does the outcome read?
**A.** The outcome was “inactive”.

**Q.** Which outcome does the source give for `C=CCc1c(C)nc2ccc(C(=O)OCC)cc2c1Cl` here?
**A.** The outcome was “inactive”.

**Q.** Which outcome does the source give for `O=C(Nc1nc2c(s1)CCCC2)c1cc(-c2ccc3c(c2)OCO3)nc2ccccc12` here?
**A.** The outcome was “inactive”.

**Q.** With `C/C(=N\Nc1nc2c(s1)CCCC2)c1ccccc1` as the molecule, how does the outcome read?
**A.** The outcome was “inactive”.

**Q.** With `COC(=O)c1ccc2c(=O)[nH]c(CSc3nc(C)cs3)nc2c1` as the molecule, how does the outcome read?
**A.** Its outcome is “inactive”.

**Q.** For `C/C(=N\Nc1ccc([N+](=O)[O-])cc1)c1cccc(N)c1`, which outcome is on record?
**A.** Its outcome is “inactive”.

**Q.** Which outcome does the source give for `O=C1c2ccccc2S(=O)(=O)c2cc(C(=O)N3CCN(c4c(Cl)cncc4Cl)CC3)ccc21` here?
**A.** The outcome was “inactive”.

**Q.** Which outcome does the source give for `O=C(/C=C/c1ccc(OCCCF)cc1)Nc1ccnc(-c2ccncc2)n1` here?
**A.** Its outcome is “inactive”.

**Q.** For `CCCCOC1CC(c2ccc(OCc3ccc(OC)cc3)c(OC)c2)N(C)O1` (stereo unspecified), which outcome is on record?
**A.** Its outcome is “inactive”.

**Q.** For `CO/N=C\CC(=O)Nc1ccc(Oc2ccccc2)cc1`, which outcome is on record?
**A.** Its outcome is “inactive”.

**Q.** Which outcome does the source give for `O=C1c2ccccc2C(=O)N1Nc1ccccc1` here?
**A.** The outcome was “inactive”.

**Q.** With `O=C1C(=O)N(c2ccccc2)c2ccccc21` as the molecule, how does the outcome read?
**A.** Its outcome is “inactive”.

**Q.** With `CC(=O)c1c(N2CCCC2)[nH]c(-c2ccccc2)nc1=S` as the molecule, how does the outcome read?
**A.** Its outcome is “inactive”.

**Q.** For `Cc1ccc(-c2cccc(NC(=O)C3C4C=CC(C4)C3C(=O)O)c2)o1` (stereo unspecified), which outcome is on record?
**A.** Its outcome is “inactive”.

**Q.** With `NC(=O)/C(=N\OC(=O)c1ccco1)c1nc(-c2ccc(Br)cc2)cs1` as the molecule, how does the outcome read?
**A.** The outcome was “inactive”.

**Q.** Which outcome does the source give for `CCOC(=O)C(C)Oc1ccc(NC(=O)C(Cl)(Cl)Cl)cc1` (stereo unspecified) here?
**A.** The outcome was “inactive”.

**Q.** Which outcome does the source give for `CCOC1OC(=O)C(Cl)=C1Nc1ccccc1C` (stereo unspecified) here?
**A.** Its outcome is “inactive”.

**Q.** Which outcome does the source give for `COc1ccc(-c2ccc(=O)n(Cc3c(F)cccc3Cl)n2)cc1` here?
**A.** Its outcome is “inactive”.

**Q.** For `O=C(c1ccccc1)C1CN(Cc2ccccc2)CCC1(O)c1ccccc1` (stereo unspecified), which outcome is on record?
**A.** Its outcome is “inactive”.

**Q.** For `c1ccc(Cn2nnc3c(N4CCc5ccccc5C4)ncnc32)cc1`, which outcome is on record?
**A.** The outcome was “inactive”.

**Q.** With `Oc1ccc(F)c2cccnc12` as the molecule, how does the outcome read?
**A.** Its outcome is “inactive”.

**Q.** Which outcome does the source give for `CCCCn1cnc2cc(NCc3cccc(OC)c3O)ccc21` here?
**A.** The outcome was “inactive”.

**Q.** Which outcome does the source give for `CCOC(=O)N1CCN(C(=O)COC(=O)C2CCN(S(=O)(=O)c3c(Cl)cccc3Cl)CC2)CC1` here?
**A.** The outcome was “inactive”.

**Q.** Which outcome does the source give for `COc1c(C)cc(C(=O)C2CCCN(Cc3ccccn3)C2)cc1C` (stereo unspecified) here?
**A.** The outcome was “inactive”.

**Q.** Which outcome does the source give for `COC(=O)c1cc(Sc2cccc(Cl)c2Cl)ccn1` here?
**A.** The outcome was “inactive”.

**Q.** With `CCOC(=O)Oc1ccc2oc(C)c(C(=O)OCCOC)c2c1` as the molecule, how does the outcome read?
**A.** The outcome was “inactive”.

**Q.** With `Cc1nc(SCC(=O)NCC2CCCO2)c2c3c(sc2n1)CCCC3` (stereo unspecified) as the molecule, how does the outcome read?
**A.** Its outcome is “inactive”.

**Q.** Which outcome does the source give for `COc1ccc(-c2cc(-c3ccc(OC)cc3)[nH]n2)cc1` here?
**A.** The outcome was “inactive”.

**Q.** For `O=C(OCC(=O)N1CCN(c2ccccc2)CC1)c1cnc(Cl)c(Cl)c1`, which outcome is on record?
**A.** The outcome was “inactive”.

**Q.** Which outcome does the source give for `Cc1ccc2nc(-c3cccc(Br)c3)cc(C(=O)NC3=NCCS3)c2c1` here?
**A.** Its outcome is “inactive”.

**Q.** For `CCOC(=O)N1CCC(n2c(SCC(=O)OCc3ccccc3)nc3ccsc3c2=O)CC1`, which outcome is on record?
**A.** The outcome was “inactive”.

**Q.** For `C(=N\N1CCN(C2c3ccccc3-c3ccccc32)CC1)/c1ccccn1`, which outcome is on record?
**A.** The outcome was “inactive”.

**Q.** With `CCCC12CN3CC(CCC)(CN(C1)C3c1ccccn1)C2=O` (stereo unspecified) as the molecule, how does the outcome read?
**A.** The outcome was “inactive”.

**Q.** With `CCOC(=O)Cn1c(-c2ccccc2)ccc(C#N)c1=O` as the molecule, how does the outcome read?
**A.** Its outcome is “inactive”.

**Q.** Which outcome does the source give for `CCOc1[nH]n(-c2ccccc2)c(=O)c1C=Nc1ccc(OC)cc1` here?
**A.** The outcome was “inactive”.

**Q.** For `COc1ccccc1/C(C)=N/NC(=S)NCc1ccccc1`, which outcome is on record?
**A.** The outcome was “inactive”.

**Q.** For `COCCNC(=S)N/N=C(\C)c1ccc(OC)cc1`, which outcome is on record?
**A.** Its outcome is “inactive”.

**Q.** Which outcome does the source give for `CCOC(=O)c1cc(-c2csc(Nc3c(C)cc(C)cc3C)n2)on1` here?
**A.** The outcome was “inactive”.

**Q.** For `Nc1c(-c2ccccn2)cnn1-c1nc(-c2ccc(F)cc2)cs1`, which outcome is on record?
**A.** Its outcome is “inactive”.

**Q.** With `O=C(CCN1C(=O)C2CCCCC2C1=O)Nc1nc(-c2ccc(F)c(F)c2)cs1` (stereo unspecified) as the molecule, how does the outcome read?
**A.** Its outcome is “inactive”.

**Q.** For `CCCOc1ccc2oc(=O)c3c(c2c1)CCCN3C(=O)CN1CCN(c2ncccn2)CC1`, which outcome is on record?
**A.** Its outcome is “inactive”.

**Q.** With `CCOC(=O)c1cc(/C(C)=N/OC(=O)c2ccc(C(C)(C)C)cc2)on1` as the molecule, how does the outcome read?
**A.** Its outcome is “inactive”.

**Q.** With `O=C(Nc1cc(N2CCOCC2)ncn1)NC1(C(F)(F)F)Oc2ccc(Cl)cc2O1` (stereo unspecified) as the molecule, how does the outcome read?
**A.** The outcome was “inactive”.

**Q.** With `CCc1ccc(-c2csc(-c3c[nH]c4ccccc34)n2)cc1` as the molecule, how does the outcome read?
**A.** The outcome was “inactive”.

**Q.** For `Cc1ccc(CNc2ccc3c(c2)ncn3C(C)(C)C)cc1`, which outcome is on record?
**A.** The outcome was “inactive”.

**Q.** With `CCn1c(SCC(=O)N(C)CCC#N)nc2cc(S(=O)(=O)N3CCOCC3)ccc21` as the molecule, how does the outcome read?
**A.** Its outcome is “inactive”.
